Measurements reported in the supplement of paper PMC10849652.
Targets with a hit are over-represented here; the source holds about 7,900 in all. About 0.6% of all pairs of compound and target were hits.

Assays:
Assay in all cases: log2 fold change, soluble protein after heating vs DMSO (PISA); higher = thermal stabilisation; K562 cells, 10 uM, 30 min; active = over 0.2 and 3.5 SD of the protein, either way, in both replicates (recomputed)
[1] = compound: CS(=O)(=O)c1ccc(-c2cnc(N)c(C(=O)Nc3ccccc3)n2)cc1
How it was run: (§1)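 Thermal stability values are relative to control samples and come from duplicates. They are expressed as log2 fold changes. For measurement, K562 cells (2×10^6 cells/mL) received 10 μM compound for 30 min, and aliquots were heated for 3 min over 48°C-58°C, pooled, and extracted at 4°C in PBS with 0.5% NP-40. Soluble protein, the supernatant after 21,000xg for 90 min, was quantified by TMTpro 16plex LC-MS/MS with equalised channel sums.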

crizotinib = compound: C[C@@H](Oc1cc(-c2cnn(C3CCNCC3)c2)cnc1N)c1c(Cl)ccc(F)c1Cl [crizotinib]
How it was run: as §1

[2] = compound: C[C@@H]1COCCN1C2=NC(=NC(=C2)C3(CC3)S(=O)(=O)C)C4=C5C=CNC5=CC=C4
How it was run: as §1

[3] = compound: C[C@H](C1=CC=C(C=C1)C(=O)NC2=C3C=CNC3=NC=C2)N
How it was run: as §1

duvelisib = compound: C[C@H](Nc1ncnc2nc[nH]c12)c1cc2cccc(Cl)c2c(=O)n1-c1ccccc1 [duvelisib]
How it was run: as §1

gandotinib = compound: Cc1cc(Nc2cc(CN3CCOCC3)c3nc(C)c(Cc4ccc(Cl)cc4F)n3n2)n[nH]1 [gandotinib]
How it was run: as §1

tozasertib = compound: Cc1cc(Nc2cc(N3CCN(C)CC3)nc(Sc3ccc(NC(=O)C4CC4)cc3)n2)n[nH]1 [tozasertib]
How it was run: as §1

[4] = compound: Cc1cc(SCc2sc(-c3ccc(C(F)(F)F)cc3)nc2C)ccc1OCC(=O)O
How it was run: as §1

doramapimod = compound: Cc1ccc(-n2nc(C(C)(C)C)cc2NC(=O)Nc2ccc(OCCN3CCOCC3)c3ccccc23)cc1 [doramapimod]
How it was run: as §1

ispinesib = compound: Cc1ccc(C(=O)N(CCCN)[C@@H](c2nc3cc(Cl)ccc3c(=O)n2Cc2ccccc2)C(C)C)cc1 [ispinesib]
How it was run: as §1

bafetinib = compound: Cc1ccc(NC(=O)c2ccc(CN3CC[C@H](N(C)C)C3)c(C(F)(F)F)c2)cc1Nc1nccc(-c2cncnc2)n1 [bafetinib]
How it was run: as §1

[5] = compound: Cc1cccc(CC(=O)N2CCc3c2ccc(-c2cn(C)c4ncnc(N)c24)c3F)n1
How it was run: as §1

nilotinib = compound: Cc1cn(-c2cc(NC(=O)c3ccc(C)c(Nc4nccc(-c5cccnc5)n4)c3)cc(C(F)(F)F)c2)cn1 [nilotinib]
How it was run: as §1

[6] = compound: Cc1nc(Nc2n[nH]c3c2CN(C(=O)N[C@H](CN(C)C)c2ccccc2)C3(C)C)c2sccc2n1
How it was run: as §1

dasatinib = compound: Cc1nc(Nc2ncc(C(=O)Nc3c(C)cccc3Cl)s2)cc(N2CCN(CCO)CC2)n1 [dasatinib]
How it was run: as §1

[7] = compound: Cc1ncc(-c2ccnc(Nc3ccc(S(C)(=O)=O)cc3)n2)n1C(C)C
How it was run: as §1

[8] = compound: Cn1cc(-c2ccc3c(c2)CCN3C(=O)Cc2cccc(C(F)(F)F)c2)c2c(N)ncnc21
How it was run: as §1

[9] = compound: Cn1cc(-c2ccc3nnc(C(F)(F)c4ccc5ncccc5c4)n3n2)cn1
How it was run: as §1

tipifarnib = compound: Cn1cncc1[C@@](N)(c1ccc(Cl)cc1)c1ccc2c(c1)c(-c1cccc(Cl)c1)cc(=O)n2C [tipifarnib]
How it was run: as §1

mubritinib = compound: FC(F)(F)c1ccc(/C=C/c2nc(COc3ccc(CCCCn4ccnn4)cc3)co2)cc1 [mubritinib]
How it was run: as §1

Measured: log2 fold change

ECH1 (UniProt Q13011)
inactive: [1] 0.025 | crizotinib -0.086 | [2] 0.068 | [3] -0.011 | duvelisib 0.04 | gandotinib -0.195 | [4] -0.008 | doramapimod -0.023 | ispinesib -0.208 | bafetinib 0.318 | [5] -0.003 | nilotinib -0.024 | [6] 0.013 | dasatinib 0.249 | [7] -0.033 | [8] 0.134 | [9] 0.039 | tipifarnib -0.056 | mubritinib -0.011
active: tozasertib 0.434

CWC27 (UniProt Q6UX04)
inactive: [1] 0.03 | crizotinib 0.14 | [2] 0.145 | [3] -0.001 | duvelisib 0.144 | gandotinib 0.033 | tozasertib 0.077 | [4] 0.169 | doramapimod -0.091 | ispinesib -0.017 | bafetinib -0.147 | [5] -0.059 | nilotinib -0.058 | [6] -0.094 | dasatinib -0.087 | [7] 0.132 | [8] 0.056 | [9] 0.022 | tipifarnib -0.146 | mubritinib 0.109

DHPS (UniProt P49366)
Chain of UniProt P49366 (P49366 whole entry, looked up): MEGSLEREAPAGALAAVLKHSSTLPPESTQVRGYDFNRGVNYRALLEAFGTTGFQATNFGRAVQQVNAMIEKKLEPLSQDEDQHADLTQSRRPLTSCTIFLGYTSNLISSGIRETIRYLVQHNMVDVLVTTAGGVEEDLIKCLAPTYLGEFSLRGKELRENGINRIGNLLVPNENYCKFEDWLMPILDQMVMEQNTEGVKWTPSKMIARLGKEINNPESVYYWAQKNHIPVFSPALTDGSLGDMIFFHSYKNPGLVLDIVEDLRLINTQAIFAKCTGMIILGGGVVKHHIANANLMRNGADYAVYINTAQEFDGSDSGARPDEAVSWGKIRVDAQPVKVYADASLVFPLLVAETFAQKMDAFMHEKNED
inactive: [1] 0.015 | crizotinib -0.008 | [2] 0.043 | [3] -0.047 | duvelisib 0.059 | gandotinib 0.032 | tozasertib -0.046 | [4] -0.054 | doramapimod 0.051 | ispinesib 0.067 | bafetinib 0.026 | [5] -0.057 | nilotinib 0.035 | [6] 0.001 | dasatinib 0.014 | [7] 0.004 | [8] 0.008 | [9] -0.005 | tipifarnib -0.047 | mubritinib 0.061

CUX1 isoform 3 (UniProt P39880)
inactive: [1] 0.02 | crizotinib -0.023 | [2] 0.086 | [3] -0.002 | duvelisib 0.064 | gandotinib -0.048 | tozasertib 0.029 | [4] -0.026 | doramapimod 0.019 | ispinesib -0.101 | bafetinib -0.054 | [5] -0.032 | nilotinib -0.008 | [6] -0.06 | dasatinib -0.016 | [7] 0.044 | [8] 0.023 | [9] 0.08 | tipifarnib 0.046 | mubritinib 0.037

DYNC1LI2 (UniProt O43237)
inactive: [1] 0.025 | crizotinib 0.079 | [2] -0.283 | [3] 0.393 | duvelisib -0.049 | gandotinib 0.235 | tozasertib 0.018 | [4] 0.054 | doramapimod -0.121 | ispinesib -0.026 | bafetinib -0.041 | [5] -0.004 | nilotinib 0.109 | [6] 0.015 | dasatinib -0.068 | [7] 0.125 | [8] -0.184 | [9] 0.052 | tipifarnib -0.01 | mubritinib 0.024

F5 (UniProt P12259)
Chain of UniProt P12259 (P12259 whole entry, looked up): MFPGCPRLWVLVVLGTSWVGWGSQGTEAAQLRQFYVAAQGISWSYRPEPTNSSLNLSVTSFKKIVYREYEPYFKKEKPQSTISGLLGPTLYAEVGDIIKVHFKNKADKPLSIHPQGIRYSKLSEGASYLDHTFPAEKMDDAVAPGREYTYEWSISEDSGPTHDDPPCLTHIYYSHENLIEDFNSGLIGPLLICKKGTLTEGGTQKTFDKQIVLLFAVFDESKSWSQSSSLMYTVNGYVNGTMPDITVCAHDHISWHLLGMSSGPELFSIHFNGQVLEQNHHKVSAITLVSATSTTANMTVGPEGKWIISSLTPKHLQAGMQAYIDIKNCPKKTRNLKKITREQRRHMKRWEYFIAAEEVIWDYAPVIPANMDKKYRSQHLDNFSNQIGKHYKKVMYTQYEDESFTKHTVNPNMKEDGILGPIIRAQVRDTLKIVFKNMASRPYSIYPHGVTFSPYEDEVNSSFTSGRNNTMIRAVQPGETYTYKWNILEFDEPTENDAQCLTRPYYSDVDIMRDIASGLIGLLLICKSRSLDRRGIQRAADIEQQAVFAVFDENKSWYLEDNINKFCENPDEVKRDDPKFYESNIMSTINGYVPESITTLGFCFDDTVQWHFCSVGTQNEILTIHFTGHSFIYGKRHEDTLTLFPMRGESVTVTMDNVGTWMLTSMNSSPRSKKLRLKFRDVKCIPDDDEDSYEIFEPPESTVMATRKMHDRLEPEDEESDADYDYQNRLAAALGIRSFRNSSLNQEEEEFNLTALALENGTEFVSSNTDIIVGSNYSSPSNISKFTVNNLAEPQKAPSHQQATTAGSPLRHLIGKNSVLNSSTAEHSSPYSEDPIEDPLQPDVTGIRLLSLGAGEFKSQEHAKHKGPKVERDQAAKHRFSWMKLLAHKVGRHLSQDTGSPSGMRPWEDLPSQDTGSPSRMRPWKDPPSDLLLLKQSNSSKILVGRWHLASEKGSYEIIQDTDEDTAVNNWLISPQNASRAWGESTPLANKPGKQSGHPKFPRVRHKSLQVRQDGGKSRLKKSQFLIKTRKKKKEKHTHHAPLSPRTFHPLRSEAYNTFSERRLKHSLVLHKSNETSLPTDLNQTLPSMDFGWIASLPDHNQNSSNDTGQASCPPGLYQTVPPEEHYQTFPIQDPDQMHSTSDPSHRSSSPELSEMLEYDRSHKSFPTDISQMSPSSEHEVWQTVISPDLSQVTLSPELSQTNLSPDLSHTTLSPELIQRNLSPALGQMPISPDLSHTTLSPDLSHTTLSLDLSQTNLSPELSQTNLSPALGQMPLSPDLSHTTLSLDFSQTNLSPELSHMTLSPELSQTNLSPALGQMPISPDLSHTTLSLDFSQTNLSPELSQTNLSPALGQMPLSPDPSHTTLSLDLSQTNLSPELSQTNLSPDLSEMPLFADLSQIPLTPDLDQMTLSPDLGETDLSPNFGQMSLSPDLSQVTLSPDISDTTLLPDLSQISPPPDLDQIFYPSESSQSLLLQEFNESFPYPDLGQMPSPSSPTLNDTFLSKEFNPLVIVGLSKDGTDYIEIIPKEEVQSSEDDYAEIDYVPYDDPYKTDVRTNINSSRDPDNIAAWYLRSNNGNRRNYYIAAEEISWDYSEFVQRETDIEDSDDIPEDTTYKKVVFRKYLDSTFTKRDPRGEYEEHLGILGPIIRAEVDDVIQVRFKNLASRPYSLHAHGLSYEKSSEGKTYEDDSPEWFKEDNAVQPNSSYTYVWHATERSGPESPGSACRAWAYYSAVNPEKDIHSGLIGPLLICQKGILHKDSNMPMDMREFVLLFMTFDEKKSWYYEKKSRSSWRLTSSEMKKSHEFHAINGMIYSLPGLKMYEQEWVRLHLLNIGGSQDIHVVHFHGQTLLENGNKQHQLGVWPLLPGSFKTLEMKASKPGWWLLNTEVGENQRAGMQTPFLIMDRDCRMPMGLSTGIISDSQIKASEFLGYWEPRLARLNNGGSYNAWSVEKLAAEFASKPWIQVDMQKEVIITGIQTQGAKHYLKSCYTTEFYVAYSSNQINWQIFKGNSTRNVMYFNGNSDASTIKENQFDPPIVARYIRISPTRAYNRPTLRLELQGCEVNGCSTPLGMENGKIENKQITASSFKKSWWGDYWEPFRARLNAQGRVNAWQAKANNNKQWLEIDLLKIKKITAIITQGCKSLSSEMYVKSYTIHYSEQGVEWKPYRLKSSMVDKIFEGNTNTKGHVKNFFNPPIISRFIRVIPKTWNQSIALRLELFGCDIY
inactive: [1] 0.081 | crizotinib 0.257 | [2] -0.064 | [3] 0.057 | duvelisib -0.036 | gandotinib 0.023 | tozasertib 0.004 | [4] 0.223 | doramapimod 0.019 | ispinesib 0.055 | bafetinib -0.076 | [5] -0.02 | nilotinib 0.021 | [6] 0.019 | dasatinib 0.05 | [7] 0.023 | [8] 0.072 | [9] 0.111 | tipifarnib 0.153 | mubritinib -0.089

DBNL isoform 3 (UniProt Q9UJU6)
Chain of UniProt Q9UJU6 (Q9UJU6 whole entry, looked up): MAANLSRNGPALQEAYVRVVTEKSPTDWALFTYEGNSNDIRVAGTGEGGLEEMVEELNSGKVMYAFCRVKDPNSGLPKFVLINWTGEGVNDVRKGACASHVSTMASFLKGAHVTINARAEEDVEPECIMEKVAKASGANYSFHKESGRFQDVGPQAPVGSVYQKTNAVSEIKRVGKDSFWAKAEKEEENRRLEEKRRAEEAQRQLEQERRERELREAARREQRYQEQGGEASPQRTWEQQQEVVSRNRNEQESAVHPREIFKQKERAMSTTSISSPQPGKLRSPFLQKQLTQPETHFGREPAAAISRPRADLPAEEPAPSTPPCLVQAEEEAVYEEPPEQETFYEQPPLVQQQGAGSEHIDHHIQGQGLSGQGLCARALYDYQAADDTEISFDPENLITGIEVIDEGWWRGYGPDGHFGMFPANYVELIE
inactive: [1] 0.041 | crizotinib -0.116 | [2] 0.073 | [3] -0.016 | duvelisib 0.037 | gandotinib -0.094 | tozasertib 0.048 | [4] -0.015 | doramapimod 0.054 | ispinesib -0.048 | bafetinib 0.048 | [5] -0.007 | nilotinib -0.05 | [6] -0.071 | dasatinib -0.098 | [7] -0.013 | [8] -0.003 | [9] 0.057 | tipifarnib -0.096 | mubritinib 0.032

EXOC5 (UniProt O00471)
Chain of UniProt O00471 (O00471 whole entry, looked up): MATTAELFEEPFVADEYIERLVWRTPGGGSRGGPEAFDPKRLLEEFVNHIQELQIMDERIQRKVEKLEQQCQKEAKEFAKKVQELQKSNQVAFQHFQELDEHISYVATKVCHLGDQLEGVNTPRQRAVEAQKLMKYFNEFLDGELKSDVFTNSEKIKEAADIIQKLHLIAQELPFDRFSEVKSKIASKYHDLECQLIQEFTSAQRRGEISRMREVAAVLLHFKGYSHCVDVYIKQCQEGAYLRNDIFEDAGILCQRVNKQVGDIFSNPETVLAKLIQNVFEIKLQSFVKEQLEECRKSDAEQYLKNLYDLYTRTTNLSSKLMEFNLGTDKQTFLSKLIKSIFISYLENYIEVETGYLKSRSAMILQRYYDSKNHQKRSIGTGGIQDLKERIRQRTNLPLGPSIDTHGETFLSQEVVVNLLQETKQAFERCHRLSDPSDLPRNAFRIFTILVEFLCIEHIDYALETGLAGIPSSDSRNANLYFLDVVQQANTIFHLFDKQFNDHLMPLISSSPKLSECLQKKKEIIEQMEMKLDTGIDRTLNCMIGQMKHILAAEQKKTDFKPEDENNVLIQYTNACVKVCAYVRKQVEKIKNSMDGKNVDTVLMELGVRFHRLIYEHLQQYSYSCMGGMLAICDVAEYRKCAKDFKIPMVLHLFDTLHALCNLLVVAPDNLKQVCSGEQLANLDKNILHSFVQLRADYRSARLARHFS
active: crizotinib -0.279 | ispinesib -0.342
inactive: [1] -0.02 | [2] -0.017 | [3] 0.015 | duvelisib 0.005 | gandotinib -0.129 | tozasertib 0.014 | [4] 0.101 | doramapimod 0.008 | bafetinib -0.016 | [5] 0.061 | nilotinib -0.109 | [6] -0.258 | dasatinib -0.1 | [7] -0.078 | [8] 0.022 | [9] 0.026 | tipifarnib -0.076 | mubritinib 0.039

DCUN1D1 (UniProt Q96GG9)
Chain of UniProt Q96GG9 (Q96GG9 whole entry, looked up): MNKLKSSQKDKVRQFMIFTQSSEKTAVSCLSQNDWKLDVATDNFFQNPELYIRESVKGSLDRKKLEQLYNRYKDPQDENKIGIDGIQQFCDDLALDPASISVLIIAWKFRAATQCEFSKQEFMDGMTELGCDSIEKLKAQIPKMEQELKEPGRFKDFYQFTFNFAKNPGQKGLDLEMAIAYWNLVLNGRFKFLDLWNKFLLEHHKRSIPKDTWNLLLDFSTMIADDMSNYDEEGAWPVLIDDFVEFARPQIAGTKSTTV
inactive: [1] -0.027 | crizotinib -0.061 | [2] -0.047 | [3] -0.067 | duvelisib 0.004 | gandotinib -0.059 | tozasertib -0.004 | [4] 0.002 | doramapimod -0.053 | ispinesib 0.036 | bafetinib -0.083 | [5] 0.026 | nilotinib -0.025 | [6] -0.018 | dasatinib -0.047 | [7] 0 | [8] 0.008 | [9] 0.03 | tipifarnib -0.059 | mubritinib 0.015

FAM160B1 (UniProt Q5W0V3)
inactive: [1] 0.015 | crizotinib -0.119 | [2] 0.06 | [3] -0.003 | duvelisib 0.117 | gandotinib -0.217 | tozasertib 0.003 | [4] 0.049 | doramapimod -0.018 | ispinesib -0.125 | bafetinib -0.018 | [5] 0.023 | nilotinib -0.032 | [6] -0.049 | dasatinib -0.082 | [7] -0.014 | [8] -0.053 | [9] -0.039 | tipifarnib 0.115 | mubritinib 0.023

EXOC8 (UniProt Q8IYI6)
Chain of UniProt Q8IYI6 (Q8IYI6 whole entry, looked up): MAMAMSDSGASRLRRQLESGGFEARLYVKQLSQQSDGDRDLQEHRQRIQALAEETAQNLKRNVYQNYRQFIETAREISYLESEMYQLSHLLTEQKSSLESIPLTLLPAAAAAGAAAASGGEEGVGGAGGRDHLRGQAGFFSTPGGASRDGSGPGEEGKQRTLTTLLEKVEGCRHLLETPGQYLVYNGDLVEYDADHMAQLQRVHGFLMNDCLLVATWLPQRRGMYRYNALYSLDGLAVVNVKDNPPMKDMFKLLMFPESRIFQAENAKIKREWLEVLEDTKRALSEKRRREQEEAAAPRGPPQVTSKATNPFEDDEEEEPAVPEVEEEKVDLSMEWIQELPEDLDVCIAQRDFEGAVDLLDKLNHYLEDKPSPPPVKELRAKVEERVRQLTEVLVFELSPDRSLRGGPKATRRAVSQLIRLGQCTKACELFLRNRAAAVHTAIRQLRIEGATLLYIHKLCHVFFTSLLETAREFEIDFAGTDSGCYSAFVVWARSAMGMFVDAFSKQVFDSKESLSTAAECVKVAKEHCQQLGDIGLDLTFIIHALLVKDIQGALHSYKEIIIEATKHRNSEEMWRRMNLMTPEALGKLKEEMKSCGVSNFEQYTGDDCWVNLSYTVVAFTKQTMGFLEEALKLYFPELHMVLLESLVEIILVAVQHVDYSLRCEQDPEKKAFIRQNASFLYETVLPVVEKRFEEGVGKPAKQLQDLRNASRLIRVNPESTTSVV
inactive: [1] -0.062 | [2] 0.109 | [3] 0.053 | duvelisib 0.004 | gandotinib -0.203 | tozasertib 0.048 | [4] 0.063 | doramapimod 0.007 | bafetinib -0.081 | [5] 0.071 | nilotinib -0.054 | [6] -0.137 | dasatinib -0.1 | [7] -0.012 | [8] -0.015 | [9] 0.028 | tipifarnib -0.038 | mubritinib 0.039
active: crizotinib -0.32 | ispinesib -0.364

DCAF16 (UniProt Q9NXF7)
Chain of UniProt Q9NXF7 (Q9NXF7 whole entry, looked up): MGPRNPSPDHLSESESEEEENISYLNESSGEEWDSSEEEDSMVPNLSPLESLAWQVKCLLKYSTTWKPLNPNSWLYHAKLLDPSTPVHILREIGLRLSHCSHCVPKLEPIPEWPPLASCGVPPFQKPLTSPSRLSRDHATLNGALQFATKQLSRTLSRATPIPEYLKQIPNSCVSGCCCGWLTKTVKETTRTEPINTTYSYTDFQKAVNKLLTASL
inactive: [1] 0.058 | crizotinib 0.001 | [2] 0.176 | [3] -0.103 | duvelisib 0.054 | gandotinib 0.069 | tozasertib 0.079 | [4] 0.17 | doramapimod -0.005 | ispinesib 0.036 | bafetinib -0.051 | [5] -0.056 | nilotinib -0.005 | [6] -0.004 | dasatinib -0.179 | [7] 0.005 | [8] -0.031 | [9] 0.091 | tipifarnib -0.155 | mubritinib -0.085
